According to PubChem BioAssay AID588397 (National Center for Advancing Translational Sciences (NCATS), 2011):
The campaign covered roughly 1,300 compounds. About 1,000 (77%) were called active. Inconclusive results (about 7%) are left out. Calls come from the whole dose curve; as a rule, active = well fitted inhibition curve with a large enough effect; inconclusive = small, poorly fitted or top-dose-only effect; inactive = no such curve, though single readings can be large or run the other way. So high a share suggests a set chosen from earlier hits. The list shows a part of the results.
Potency is the fitted concentration of half-maximal effect.

Test: qHTS of small molecules that selectively kill Giardia lamblia: Hit Validation.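 Note: viability measured as ATP content by luminescence so killing lowers signal; nearly all actives have a fitted effect of over 65% in size.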
Details: Giardia lamblia trophozoite viability, dose-response; series mostly up to 38.3 µM
Method in brief: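 ATP-content bioluminescence gauges trophozoite survival. Cells (100/well) receive compound and incubate anaerobically for 48 hrs at 37 deg C; detection reagent follows for 15-30 min at room temperature.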
For `N#Cc1nc(-c2ccc(OCc3ccccc3)cc2)oc1N1CCC(C(N)=O)CC1`, the Potency was “inactive”. For `C(=C\c1nccc2ccccc12)/c1ccc(N2CCOCC2)cc1`, the Potency was 2.31 µM (active). With `COc1ccc(-c2nn(-c3ccccc3)cc2C(=O)N/N=C/c2ccc([N+](=O)[O-])o2)cc1` the Potency was 0.516 µM (active). In the case of `Cc1ccc(CNC(=O)c2ccc([N+](=O)[O-])o2)cc1`, the Potency is reported as 1.83 µM (active). With `O=C(NC1CCCC(C(F)(F)F)C1)c1ccc([N+](=O)[O-])o1` (stereo not drawn) the Potency was 1.45 µM (active). For `Cc1cccc(C)c1OCC(=O)N(Cc1cccs1)C1CCS(=O)(=O)C1` (stereo not drawn), the Potency was “inactive”. For `O=[N+]([O-])c1nn(-c2ccc3c(c2)OCCO3)n(O)c1=Nc1ccc(Cl)cc1`, the Potency was 1.3 µM (active). With `Cc1ccc(N2CC(C(=O)Nc3ncc([N+](=O)[O-])s3)CC2=O)cc1` (stereo not drawn) the Potency was 0.365 µM (active). With `O=C1c2ccc3c4c(ccc(c24)C(=O)N1CCCCO)C(=O)N(CCCCO)C3=O` the Potency was 1.83 µM (active). With `NC(=O)c1ccsc1NC(=O)c1ccc([N+](=O)[O-])o1` the Potency was 1.3 µM (active). In the case of `CN(C(=O)OC(C)(C)C)c1ccc(-c2nc3ccccc3s2)cc1`, the Potency is reported as 1.83 µM (active). With `CCCSc1nc2c(cnn2-c2ccc(C)c(C)c2)c(=O)[nH]1` the Potency was “inactive”. With `CC(=O)NC(Cc1cccc(F)c1)C(=O)NC1CCN(c2ncccc2[N+](=O)[O-])CC1` (stereo not drawn) the Potency was 2.31 µM (active). For `CCOc1cc([N+](=O)[O-])cc(/C=C2/NC(=O)N(Cc3ccccc3F)C2=O)c1O`, the Potency was 1.63 µM (active). With `O=C(NC(=S)Nc1ccc(CN2CCOCC2)cc1)c1ccc([N+](=O)[O-])cc1Cl` the Potency was 4.1 µM (active). With `Cc1ccc(/C=N/Nc2ccnc3cc(Cl)ccc23)c(C)c1` the Potency was 0.365 µM (active). For `CN(C(=O)c1ccc(F)c(S(=O)(=O)N2CCOCC2)c1)C1CCCCC1`, the Potency was “inactive”. In the case of `O=S(=O)(c1ccccc1)N1CCN(S(=O)(=O)c2ccccc2)CC1`, the Potency is reported as “inactive”. For `NC(=O)c1ccc(NC(=O)COc2ccc([N+](=O)[O-])cc2Cl)cc1`, the Potency was 1.16 µM (active). In the case of `CNc1nnc(-c2ccc(N(C)C)cc2)s1`, the Potency is reported as 3.26 µM (active). For `CCCC[n+]1c(/C=C/c2c(OC)cc(OC)cc2OC)ccc2ccccc21`, the Potency was “inactive”. With `O=C(COc1cccnc1[N+](=O)[O-])Nc1cc(Cl)ccc1Cl` the Potency was 4.6 µM (active). In the case of `CCn1nc(-c2ccccc2C)nc2c(=O)n(C)c(=O)nc1-2`, the Potency is reported as 0.103 µM (active). In the case of `COc1ccc(CCNc2oc(COc3ccc(Br)cc3)nc2C#N)cc1OC`, the Potency is reported as “inactive”. With `CC(C)(C)NC(=O)CCN(/N=C/c1ccc([N+](=O)[O-])o1)C1=NS(=O)(=O)c2ccccc21` the Potency was 1.16 µM (active). For `O=C(c1cc(COc2c(F)cccc2F)on1)N1CCc2ccccc2C1`, the Potency was “inactive”. With `COc1ccc(CC(=O)Nc2ncc([N+](=O)[O-])s2)cc1OC` the Potency was 0.259 µM (active). In the case of `O=[N+]([O-])c1nn(-c2ccc3c(c2)OCCO3)n(O)c1=NCc1ccc(F)cc1`, the Potency is reported as 4.6 µM (active). In the case of `CCn1c(=O)n(CC)c2cc(N)ccc21`, the Potency is reported as “inactive”. In the case of `COc1ccc(-n2nc([N+](=O)[O-])c(=NCCc3ccc(Cl)cc3)n2O)cc1`, the Potency is reported as 1.45 µM (active). In the case of `COc1ccc(C(=O)C(C)OC(=O)CNC(=O)C2CCCCC2)cc1` (stereo not drawn), the Potency is reported as 4.6 µM (active). With `Cc1cc(C)c2sc(NC(=O)c3ccc([N+](=O)[O-])o3)nc2c1` the Potency was 1.16 µM (active). In the case of `N/C(=N\O)c1ccc([N+](=O)[O-])s1`, the Potency is reported as 2.9 µM (active). For `O=C(COc1cccnc1[N+](=O)[O-])Nc1cccc(S(=O)(=O)N2CCCCC2)c1`, the Potency was 3.65 µM (active). In the case of `Cc1cnc([N+](=O)[O-])n1CCOC(=O)NC(=O)c1ccccc1Cl`, the Potency is reported as 1.16 µM (active). With `COC(=O)c1ccc2cc(OC)cc([N+](=O)[O-])c2n1` the Potency was 5.79 µM (active). In the case of `CCCNC(=O)Cn1c(=O)n(C)c2ccccc21`, the Potency is reported as “inactive”. In the case of `CCOC(=O)N1CCN(C(=O)c2cc(-c3ccc(OCC)cc3)nc3ccccc23)CC1`, the Potency is reported as 2.9 µM (active). With `O=C(N/N=C/c1ccc([N+](=O)[O-])o1)c1cn(-c2ccccc2)nc1-c1ccccc1` the Potency was 0.818 µM (active). In the case of `CN(C)C(=O)c1cc([N+](=O)[O-])cc([N+](=O)[O-])c1N(C)C`, the Potency is reported as 0.818 µM (active). With `CC(C)CC(=O)Nc1ncc([N+](=O)[O-])s1` the Potency was 0.206 µM (active). For `CCCn1c(NC(=O)c2ccc([N+](=O)[O-])o2)nc2ccccc21`, the Potency was 1.3 µM (active). With `O=[N+]([O-])c1nn(-c2ccc3c(c2)OCCO3)n(O)c1=NC1CCCCC1` the Potency was 3.26 µM (active). With `O=C1CCCN1CCCN=c1c([N+](=O)[O-])nn(-c2ccc(Cl)cc2)n1O` the Potency was 3.65 µM (active). In the case of `COc1ccccc1CNC(=O)CSc1ccsc1[N+](=O)[O-]`, the Potency is reported as 1.45 µM (active). For `COCCn1c(C)cc(C(=O)COc2ccc(C)nc2[N+](=O)[O-])c1C`, the Potency was 0.918 µM (active). For `O=C(Nc1c(Cl)ccc2nsnc12)c1ccc([N+](=O)[O-])o1`, the Potency was 1.3 µM (active). For `CCC(Oc1ccccc1)C(=O)Nc1ncc([N+](=O)[O-])s1` (stereo not drawn), the Potency was 0.103 µM (active). In the case of `O=C(Nc1ccc2nc(-c3ccco3)[nH]c2c1)c1cccs1`, the Potency is reported as 5.79 µM (active). With `Cc1onc(-c2ccccc2Cl)c1C(=O)NNC(=O)c1ccc(F)cc1` the Potency was “inactive”. With `Cc1ccc(CNC(=O)CSc2ccsc2[N+](=O)[O-])cc1` the Potency was 2.59 µM (active). With `Cc1ncc([N+](=O)[O-])n1CCOC(=O)NC(NCc1ccccc1)C(Cl)(Cl)Cl` (stereo not drawn) the Potency was 0.206 µM (active). In the case of `Cc1nn2c3cc(N4CCOCC4)ccc3nc2c2ccccc12`, the Potency is reported as 1.03 µM (active). With `CCOC(=O)N1CCN(C(=O)c2ccc(Cl)c(NC(=O)c3cccs3)c2)CC1` the Potency was “inactive”. In the case of `CC(C)CC(=O)NC(=S)NNC(=O)c1ccc([N+](=O)[O-])cc1`, the Potency is reported as 1.3 µM (active). For `O=c1c([N+](=O)[O-])cccn1Cc1cccc(Br)c1`, the Potency was 2.05 µM (active). For `O=C(c1ccco1)N1CCN(Cc2cc(=O)c(OCc3ccc([N+](=O)[O-])cc3)co2)CC1`, the Potency was 0.183 µM (active). With `Cc1nc2cc(-c3ccc(Cl)cc3)nn2c(NCCN(C)C)c1C` the Potency was 0.918 µM (active). In the case of `COc1ccccc1C(=O)C1CCCN(C(=O)c2ccco2)C1` (stereo not drawn), the Potency is reported as “inactive”. With `CC(C)Oc1ccccc1C1Nc2ccccc2C(=O)N1c1ccc2c(c1)OCCO2` (stereo not drawn) the Potency was 5.16 µM (active). For `COc1cc(C2C(C(=O)c3ccc(C)o3)=C(O)C(=O)N2c2cc(C)on2)ccc1OCc1ccccc1` (stereo not drawn), the Potency was “inactive”. With `O=C(Cn1ccnc1[N+](=O)[O-])NCc1ccccc1` the Potency was 1.3 µM (active). In the case of `O=c1[nH][nH]c(-c2ccccc2)c1C=Nc1ccc(OC(F)(F)F)cc1`, the Potency is reported as “inactive”. For `COc1nn(C(C)C(=O)N2N=C(C(F)F)CC2(O)C(F)F)cc1[N+](=O)[O-]` (stereo not drawn), the Potency was 0.46 µM (active). With `O=[N+]([O-])c1ccccc1S(=O)(=O)Oc1ccccc1/C=N/n1cnnc1` the Potency was 2.05 µM (active). In the case of `CN1CCN(c2ccc(NC(=O)c3ccc4c(c3)OCCO4)cc2Cl)CC1`, the Potency is reported as 5.16 µM (active). In the case of `Cc1ccc(NC(=O)COc2cccnc2[N+](=O)[O-])cc1S(=O)(=O)N1CCCCC1`, the Potency is reported as 4.1 µM (active). In the case of `Cc1cc(C)c(-n2[nH]nnc2=S)c(C)c1`, the Potency is reported as “inactive”. With `CN(C)c1ccc(C2NC(=O)c3ccccc3N2)cc1` (stereo not drawn) the Potency was 6.5 µM (active). In the case of `O=C1c2ccccc2C(=O)c2[nH]cnc21`, the Potency is reported as 2.59 µM (active). In the case of `Cc1ccc(Nc2cc(C)nc3c(C)ccc([N+](=O)[O-])c23)cc1`, the Potency is reported as 0.146 µM (active). With `Cc1ccc(C(C(=O)NCc2ccco2)N(C(=O)CNC(=O)c2cccs2)c2c(C)cccc2C)cc1` (stereo not drawn) the Potency was 0.818 µM (active). With `O=C(O)c1cc(Cl)c(Cl)cc1C(=O)N1CCCC1` the Potency was “inactive”. In the case of `O=c1[nH]c(=O)c2cc([N+](=O)[O-])cc([N+](=O)[O-])c2[nH]1`, the Potency is reported as 4.1 µM (active). With `CC1(C)Oc2ccc3ccc(=O)oc3c2C(/C=N/O)C1=O` (stereo not drawn) the Potency was “inactive”. With `Cc1cc2[nH]c3c(c[n+](C)c4ccccc34)c2cc1C` the Potency was 1.16 µM (active). With `COc1ccc(C(=O)c2c(C)oc3cc([N+](=O)[O-])c(O)c([N+](=O)[O-])c23)cc1` the Potency was 1.83 µM (active). For `CCN(CC)CC(=O)Nc1c(C)cccc1C`, the Potency was “inactive”. For `COc1cc(/C=C2\COC/C(=C\c3cc(OC)c(OC)c(OC)c3)C2=O)cc(OC)c1OC`, the Potency was 11.6 µM (active). With `Cc1cc(C(=O)N/N=C/c2ccc([N+](=O)[O-])s2)n[nH]1` the Potency was 2.31 µM (active). With `COc1ccccc1C1C([N+](=O)[O-])=CC([N+](=O)[O-])=CN1C` (stereo not drawn) the Potency was 2.59 µM (active). In the case of `Cc1ccc(C(=O)c2c3ccc([N+](=O)[O-])cc3[n+]([O-])n2CCCC(N)=O)cc1`, the Potency is reported as 3.65 µM (active). With `O=C(O)CCCCCNS(=O)(=O)c1cccc2c1C(=O)c1ccccc1C2=O` the Potency was 3.65 µM (active). With `Cc1ccc(N/C(C(Cl)=C(Cl)Cl)=C(/Cl)[N+](=O)[O-])c(C)c1` the Potency was 0.818 µM (active). With `CCOC(=O)C1=C(C)N=c2s/c(=C/c3cccc([N+](=O)[O-])c3O)c(=O)n2C1c1cc(OC)c(OC)c(OC)c1` (stereo not drawn) the Potency was 2.9 µM (active). With `CCC(=O)N1CCN(c2ccc(NC(=O)c3ccc([N+](=O)[O-])o3)cc2Cl)CC1` the Potency was 0.65 µM (active). In the case of `Cc1ccc(CN=c2c([N+](=O)[O-])nn(-c3cccc(C)c3)n2O)cc1`, the Potency is reported as 18.3 µM (active). With `O=[N+]([O-])c1nn(-c2ccc3c(c2)OCCO3)n(O)c1=NCCCO` the Potency was 2.05 µM (active). In the case of `O=C(Nc1nnc(-c2ccco2)o1)c1ccc([N+](=O)[O-])s1`, the Potency is reported as 3.65 µM (active). For `COC(=O)[C@]1(Cc2ccccc2)N[C@H](CN(C)C(=O)c2ccccc2)[C@@H]2C(=O)N(C)C(=O)[C@@H]21`, the Potency was “inactive”. In the case of `CN(C)c1cc(NC(=O)CNC(C)(C)CC(C)(C)C)c2ccccc2n1`, the Potency is reported as 1.03 µM (active). With `Cc1ccc(Nc2nc(=O)c3cc([N+](=O)[O-])ccc3s2)cc1` the Potency was 7.29 µM (active). With `O=C(N/N=C/c1ccc([N+](=O)[O-])o1)C1CCCC1` the Potency was 0.516 µM (active).
